# Experimental data from PubChem BioAssay (NCATS).
# Values joined by “and” are separate entries in the source; they are usually repeats but may differ in a detail not shown here. Identical values can stand only once. Inconclusive results are not listed. Entries that show only a call come without a potency. Active and inactive are the calls of the source. Unless noted, calls come from the whole dose curve.
# Columns and labels:
# [1] = A High-Content qHTS Against Drug Library for the Identification of Small Molecules that Inhibit DYT1 Early Onset Primary Dystonia-Associated Cell Pathology (AID 1645839)
# How it was run: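 Readout: %pathology, the punctate EGFP-TorsinA distribution from imaging, as the primary channel and cell count as the toxicity counterscreen. HEK293 Flp-In cells expressing delE TorsinA were induced with tetracycline and treated with compound for 48 h.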
# [2] = target: Cytochrome P450 2C9 (Homo sapiens) (UniProt P11712); assay: Cytochrome P450 family 2 subfamily C member 9 (CYP2C9) small molecule antagonists: luciferase biochemical (cell-free) qHTS assay (AID 1645842; active = well fitted curve in the direction sought with a large enough effect in the repeat runs; an effect the other way counts as inactive or inconclusive; note: nearly all actives have a fitted effect of over 55% in size)
# How it was run: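 Luminescence, after 20 min with luciferin detection reagent, reflected CYP2C9 turnover during a 1 h NADPH-driven reaction at 37C. Enzyme-substrate mix contained 0.4% bovine serum albumin and was preincubated with compound 10 min at room temperature.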
# [3] = Cytotoxicity counterscreen for inhibitors of SARS-CoV-2 cell entry (AID 1645845); note: nearly all actives have a fitted effect of over 50% in size; note: potency is the fitted concentration of half-maximal effect
# How it was run: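 Expi293F/hACE2 cells seeded overnight; cpd pin-transferred in DMSO, 1 h preincubation, + media, 48 h 37 C 5% CO2; ATPLite 1step luminescence; normalized to cells and no cells.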
# [4] = Primary qHTS to identify inhibitors of SARS-CoV-2 cell entry (AID 1645846); conditions: activity change, negative = inhibition: at 57.1 µM (top of the series) unless noted; note: nearly all actives have a fitted effect of over 45% in size; note: potency is the fitted concentration of half-maximal effect
# How it was run: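 HEK293-ACE2 (Expi293F, stable hACE2), 1500 cells/well, o/n 37C; cpd 23 nL pin, 1 h; MLV-PP w/ SARS-CoV-2-S (Wuhan-Hu-1, Δ19 C-term); 48 h 37C; Bright-Glo luminescence; normalized vs S-PP and bald PP.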
# [5] = Primary qHTS for inhibitors of nuclear receptor binding SET domain protein 2 (NSD2) in an isogenic RCH-ACV NSD2 p.E1099K mutant (9B) (AID 1645876; active = well fitted curve in the direction sought with a large enough effect; an effect the other way counts as inactive or inconclusive; note: nearly all actives have a fitted effect of over 70% in size; note: potency is the fitted concentration of half-maximal effect)
# [6] = Primary qHTS for inhibitors of nuclear receptor binding SET domain protein 2 (NSD2) in an RCH-ACV wild type WT cells (2C) (AID 1645877; active = well fitted curve in the direction sought with a large enough effect; an effect the other way counts as inactive or inconclusive; note: nearly all actives have a fitted effect of over 70% in size; note: potency is the fitted concentration of half-maximal effect)
# [7] = Primary qHTS for small molecule stabilizers of the endoplasmic reticulum resident proteome: Secreted ER Calcium Modulated Protein (SERCaMP) assay (AID 1508630; active = well fitted curve in the direction sought with a large enough effect; an effect the other way counts as inactive or inconclusive)
# How it was run: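 GLuc-SERCaMP-expressing SH-SY5Y cells, pretreated 16 h with compound, are challenged with thapsigargin to empty ER calcium stores; after 4 h, coelenterazine is added directly to the medium and luminescence is imaged.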
# Papain (Carica papaya) = Papain (Carica papaya) (UniProt P00784); assay: Primary qHTS assay for inhibitors of the protease papain (AID 1645873; active = well fitted curve in the direction sought with a large enough effect; an effect the other way counts as inactive or inconclusive;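 note: papain turnover of Z-FR-AMC read as the AMC fluorescence gain over 10 min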)
# Chain of Papain (Carica papaya) (P00784 whole entry, looked up): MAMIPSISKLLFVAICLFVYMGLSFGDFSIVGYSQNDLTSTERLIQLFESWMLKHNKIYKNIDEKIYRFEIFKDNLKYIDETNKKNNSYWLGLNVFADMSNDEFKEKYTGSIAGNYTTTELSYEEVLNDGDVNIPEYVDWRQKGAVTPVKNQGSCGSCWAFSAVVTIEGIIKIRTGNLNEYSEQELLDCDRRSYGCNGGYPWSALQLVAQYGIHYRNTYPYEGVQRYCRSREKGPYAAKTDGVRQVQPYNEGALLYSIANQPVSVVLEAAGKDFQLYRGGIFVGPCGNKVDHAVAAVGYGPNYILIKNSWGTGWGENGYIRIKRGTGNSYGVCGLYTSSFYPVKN
# Chain of Cytochrome P450 2C9 (Homo sapiens) (P11712 whole entry, looked up): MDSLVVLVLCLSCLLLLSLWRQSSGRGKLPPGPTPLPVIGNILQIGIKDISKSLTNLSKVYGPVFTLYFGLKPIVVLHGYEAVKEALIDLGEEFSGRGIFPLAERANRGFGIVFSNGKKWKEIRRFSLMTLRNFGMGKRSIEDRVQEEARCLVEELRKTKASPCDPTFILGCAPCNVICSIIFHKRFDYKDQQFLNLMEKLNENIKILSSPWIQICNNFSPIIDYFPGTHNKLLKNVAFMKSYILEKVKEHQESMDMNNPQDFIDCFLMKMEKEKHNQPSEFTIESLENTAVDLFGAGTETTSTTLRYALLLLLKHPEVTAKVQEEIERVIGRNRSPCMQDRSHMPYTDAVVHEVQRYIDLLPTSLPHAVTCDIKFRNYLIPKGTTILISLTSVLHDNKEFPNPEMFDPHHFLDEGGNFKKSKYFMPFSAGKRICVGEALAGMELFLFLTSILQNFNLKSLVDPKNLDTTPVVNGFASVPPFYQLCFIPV
smiles,measurement,setting,value
CC[N+]1(CCOC(=O)C(O)(c2ccccc2)c2ccccc2)CCCCC1,Potency,[1],inactive
same,Potency,[2],inactive
same,Potency,[3],inactive
same,"activity change, negative = inhibition",[4],-23.2%
same,Potency,[5],inactive
same,Potency,[6],inactive
CC(N[C@H]1C[C@H]1c1ccccc1)c1ccc2c(c1)OCCO2 (stereo not given in full),Potency,[7],inactive
same,Potency,[5],inactive
CCCN1CCC[C@H](c2cccc(O)c2)C1,Potency,[7],inactive
same,Potency,Papain (Carica papaya),inactive
CC1(N2CCC(n3c([C@@H]4CCCNC4)nc4ccccc43)CC2)CCCCCCC1,Potency,[2],inactive
same,Potency,[4],5.01 µM (active)
same,Potency,[5],8.17 µM (active) and 14.8 µM (active)
same,Potency,[6],7.28 µM (active) and 13.2 µM (active)
O=C(O)CCCOc1ccc(Cl)cc1Cl,Potency,[1],inactive
same,Potency,[5],inactive
OCCCBr,Potency,[1],inactive
CCCCC(CC)COC(=O)c1ccccc1C(=O)OCC(CC)CCCC (stereo not given),Potency,[1],inactive
Cn1cc(-c2ccc3nnc(C(F)(F)c4ccc5ncccc5c4)n3n2)cn1,Potency,[3],inactive
same,Potency,[4],inactive
O=C(O)[C@@H](c1ccc(OCc2ccc3ccccc3n2)cc1)C1CCCC1,Potency,[3],inactive
same,"activity change, negative = inhibition",[4],-23.5%
Cn1c(Nc2ccc(C(F)(F)F)cc2)nc2cc(Oc3ccnc(-c4ncc(C(F)(F)F)[nH]4)c3)ccc21,Potency,[3],inactive
same,"activity change, negative = inhibition",[4],-24.1%
COCCNCCCn1c(C(=O)CF)c(-c2ccc(C)cc2)c2c(N)ncnc21,Potency,[3],inactive
same,Potency,[4],inactive
c1ccc2c(-c3cnn4cc(-c5ccc(N6CCNCC6)cc5)cnc34)ccnc2c1,Potency,[3],7.08 µM (active)
COc1cc2c(cc1OC)CN(CCc1ccc(NC(=O)c3cccc4c(=O)c5cccc(OC)c5[nH]c34)cc1)CC2,Potency,[3],inactive
same,"activity change, negative = inhibition",[4],-26.4%
C[C@H](CN1CCCC1)C(=O)c1ccc(C(F)(F)F)cc1,Potency,[3],inactive
same,"activity change, negative = inhibition",[4],-4.68%
Cc1cc(Nc2nc(N[C@@H](C)c3ncc(F)cn3)ncc2Cl)n[nH]1,Potency,[3],inactive
same,"activity change, negative = inhibition",[4],-52.3%
[O-][n+]1cccc(/C(Cl)=N/OC[C@@H](O)CN2CCCCC2)c1,Potency,[3],inactive
same,Potency,[4],inactive
COc1cc(Oc2ccnc3cc(OC)c(OC)cc23)ccc1NC(=O)NC(C)c1nccs1 (stereo not given),Potency,[3],inactive
c1ccc2c(CCNc3ccc(Nc4ccncc4)cc3)c[nH]c2c1,Potency,[3],17.8 µM (active)
same,Potency,[4],8.91 µM (active)
C[C@H](NC(=O)Cc1cc(F)cc(F)c1)C(=O)N[C@@H]1C(=O)N(C)c2ccccc2-c2ccccc21,Potency,[3],inactive
same,"activity change, negative = inhibition",[4],3.07%
CC(C)(C)C(O)/C=C/c1ccc2c(c1)OCO2 (stereo not given),Potency,[3],inactive
same,"activity change, negative = inhibition",[4],-17.5%
CCCS(=O)(=O)Nc1ccc(F)c(C(=O)c2c[nH]c3ncc(-c4ccc(Cl)cc4)cc23)c1F,Potency,[3],inactive
same,"activity change, negative = inhibition",[4],-8.78%
O=C(O)CC(O)C(=O)O (stereo not given),Potency,[3],inactive
same,Potency,[4],inactive
CC(=O)c1c(C)c2cnc(Nc3ccc(N4CCNCC4)cn3)nc2n(C2CCCC2)c1=O,Potency,[3],inactive
Cc1cc(SCc2sc(-c3ccc(C(F)(F)F)cc3)nc2C)ccc1OCC(=O)O,Potency,[3],inactive
same,Potency,[4],inactive
COc1c(Cl)cc2c([nH]c3cnccc32)c1NC(=O)c1cccnc1C,Potency,[3],inactive
same,"activity change, negative = inhibition",[4],-30.2%
NCCS,Potency,[3],inactive
same,Potency,[4],inactive
Fc1ccc(Cl)cc1-c1nc(Nc2ccncc2)c2nccnc2n1,Potency,[3],inactive
same,"activity change, negative = inhibition",[4],-13.6%
